# CIT2 TOR yeast – modulators of TOR pathway CIT2-GFP in S. cerevisiae. S. cerevisiae CIT2-GFP strain, flow cytometry, 3 h; 100 means same as DMSO wells. GFP response vs DMSO, % at 10 µM. hit rate 0.065% among 320,000;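 active means GFP response relative to DMSO above a set limit, near the screen mean plus 3 SD, cut at about 150% in these data; inconclusive means Fewer than 70 cells measured for a yeast strain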;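 further: ratio of well median GFP fluorescence to mean of DMSO wells on the plate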
# AGP1 TOR yeast – modulators of TOR pathway AGP1-GFP in S. cerevisiae; S. cerevisiae AGP1-GFP multiplex flow cytometry, 3 h; GFP as percent of DMSO wells; GFP response vs DMSO, % at 10 µM; hit rate 0.02% among 320,000;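 active means GFP response relative to DMSO above a set limit, near screen average plus 3 SD, cut at about 150% in these data; inconclusive means fewer than 70 cells counted for the yeast strain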;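 further: median GFP channel fluorescence of the gated AGP1 strain per well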
# RPL19A TOR yeast – modulators of TOR pathway RPL19A-GFP in S. cerevisiae; S. cerevisiae RPL19A-GFP strain, flow cytometry, 3 h; stronger effect = lower value; percent response vs DMSO, % at 10 µM; hit rate 0.3% among 330,000; AID 2025;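 active means percent response vs DMSO below 50%; inconclusive means fewer than 70 events counted for the yeast strain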;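 further: median channel GFP fluorescence of the barcoded RPL19A-GFP strain; ratio of sample median GFP to plate DMSO average so 100% = DMSO; lower means less RPL19A-GFP as with rapamycin TOR inhibition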
# Efflux pump mplx – inhibitors of Candida antifungal efflux pumps expressed in yeast. S. cerevisiae Candida pump triplex, Nile Red efflux. hit rate 0.44% among 330,000. AID 485275. inhibition, % at 10 µM;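 active means plate passing quality check with inhibition over a set limit, or well fluorescence over plate mean plus 4 SD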;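 further: Nile Red retained in pooled yeast measured as flow cytometry median fluorescence; 0% = buffer negative control and 100% = Enniatin B positive control; higher means more Nile Red kept so more efflux inhibition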
# LAP4-GFP MLPCN – alters LAP4-GFP fluorescence in TOR pathway yeast screen. hit rate 0.34% among 320,000. GFP response vs DMSO, % at 10 µM. AID 2023. S. cerevisiae LAP4-GFP multiplex, flow cytometry GFP, 3 h; median GFP as percent of DMSO wells;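 active means GFP response vs DMSO above a set limit, about the screen mean plus 3 SD, cut at about 150% in these data; inconclusive means under 70 cell events counted for the yeast strain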
# MEP2 TOR yeast – modulators of TOR pathway MEP2-GFP in S. cerevisiae; hit rate 0.51% among 330,000; GFP response vs DMSO, % at 10 µM; S. cerevisiae MEP2-GFP strain, flow cytometry GFP, 3 h; 100% = DMSO control level;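 active means GFP response versus DMSO above a set limit, roughly screen mean plus 3 SD, cut at about 180% in these data; inconclusive means fewer than 70 cells counted for a yeast strain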;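 further: median GFP fluorescence of the barcode-gated MEP2-GFP cells per well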
# Active calls of the source: *; ? = inconclusive; · = no result given; [ ] = another dose, or the depositor's remark. Only some compounds are listed: those with a hit (about 1.3% of all), similar ones and a draw of the others.
SMILES,CIT2 TOR yeast,AGP1 TOR yeast,RPL19A TOR yeast,Efflux pump mplx,LAP4-GFP MLPCN,MEP2 TOR yeast
COc1ccc(C2Nc3ccc4ccccc4c3-c3c2c(=O)oc2ccccc32)cc1 (configuration not stated),91,86,79,1.7*,87,114
CCc1cc(=O)oc2c(C)c(OCC(=O)N3CCCc4ccccc43)ccc12,?,?,38*[may fluoresce violet],0,95,248*[may fluoresce violet]
CCCCC(=O)Nc1nn(C)c2nc3c(C)cccc3cc12,?,?,42*[may fluoresce violet],0,97,359*[may fluoresce violet]
COc1ccc(C(=O)NC2CCN(CC(=O)NCc3ccccc3)CC2)cc1,?,63,60,0,94,506*[may fluoresce violet]
CCOC(=O)CN1C(=O)CC(c2ccc([N+](=O)[O-])cc2)C1=O (configuration not stated),98,99,100,0,96,98
O=S(=O)(Nc1cccnc1)c1cccc(C(F)(F)F)c1,97,103,102,0,97,102
Cc1nn(-c2ccccc2)c(C)c1C1C(C#N)=C(N)Oc2n[nH]c(C)c21 (configuration not stated),?,31,43*[may fluoresce violet],0,113,317*[may fluoresce violet]
COc1cccc(OC)c1OCCCCCCN1CCN(C)CC1,107,102,104,0,94,108
COc1ccnc(N=CNOCc2ccc(Cl)cc2)c1C#N,?,20,45*[may fluoresce violet],0,89,226*[may fluoresce violet]
O=C(CSc1nnc(-c2ccccc2)o1)c1ccc2c(c1)OCCO2,?,?,·,0,83,297*[may fluoresce violet]
CCOC(=O)C(=Cc1ccc(F)cc1)C(=O)OCC,107,25,65,0,122,188*
CC(=O)NC1(C(F)(F)F)C(=O)Nc2c1c(=O)[nH]c(=O)n2CCc1ccccc1 (configuration not stated),83,29,51,0,98,176*
CC(=O)c1cccc(NC(=O)Nc2ccc3c(c2)OCO3)c1,97,93,108,0,65,100
CN1C(=O)C(C)(C)c2cc(S(=O)(=O)N3CCN(c4ccc(F)cc4)CC3)ccc21,98,98,99,0,98,104
O=S(=O)(NCCc1ccccn1)c1ccc(OC(F)(F)F)cc1,171*[may fluoresce green],123,95,0,111,112
O=C(CN1C(=O)CSc2ccccc21)N/N=C/c1ccco1,94,106,101,0,107,105
CN1CCN(CCCCOc2ccccc2C=O)CC1,80,93,103,0,163*,104
O=S(=O)(c1ccc(F)cc1)N1CCN(CC2CC3C=CC2C3)CC1 (configuration not stated),?,20,55,0,90,207*[may fluoresce violet]
Cc1nn(Cc2c(Cl)cccc2Cl)c(C)c1C(=O)NCc1ccc(C)n1C,?,·,54,0,100,216*[may fluoresce violet]
COc1ccc(NC(=O)NC23CC4CC(CC(C4)C2)C3)cc1OC,?,·,16*[may fluoresce violet],0,84,283*[may fluoresce violet]
Cc1cccc(C)c1NC(=O)COC(=O)CN1C(=O)C2CCCCC2C1=O (configuration not stated),98,106,102,0,103,102
COc1cccc2cc(C(=O)N3CCN(C/C=C/c4ccccc4)CC3)c(=O)oc12,63,89,81,0,106,219*
Cc1ccc(/C=N/NC(=O)c2ccccn2)s1,110,106,81,0,140,200*
Cc1nc(C)c(CCNC(=O)c2ccc(C(F)(F)F)cc2)s1,87,97,95,0,105,95
CC(C)C(C(=O)NCc1ccco1)N(Cc1ccco1)C(=O)CNS(=O)(=O)c1ccc(F)cc1 (configuration not stated),?,?,24*[may fluoresce violet],0,64,?
SMILES,CIT2 TOR yeast,AGP1 TOR yeast,RPL19A TOR yeast,Efflux pump mplx,LAP4-GFP MLPCN,MEP2 TOR yeast
O=C(Nc1ccc(F)cc1Cl)C1CCN(C(=O)Nc2ccccc2)CC1,103,96,102,0,94,101
CCn1cc([N+](=O)[O-])c(=O)c2cc(F)c(N3CCOCC3)cc21,?,?,61,0,65,255*[may fluoresce violet]
COc1cc(C(CC(=O)Nc2ccc(Cl)cn2)N2Cc3ccccc3C2=O)cc(OC)c1OC (configuration not stated),100,98,99,0,98,112
CCN1C(=NCCCOC(C)C)N[C@@H](CCc2ccccc2)[C@H](C(=O)NCCCOC(C)C)[C@H]1C,91,100,108,0,91,97
c1ccc(Nc2ccc3c4c(cccc24)CC3)cc1,92,95,97,0,106,108
COC(=O)NC1CCC(CC2CCC(NC(=O)OC)CC2)CC1 (configuration not stated),121,99,98,0,212*,698*
N#C/C(C(N)=O)=c1/ccc2c(c1)N1C3=C(CCCC3)CC3CCCCC31N=2 (configuration not stated),81,90,93,0,160*,104
COc1cccc(C2/C(=C(/O)c3cnn(-c4ccccc4)c3C)C(=O)C(=O)N2CCN(C)C)c1OC (configuration not stated),105,108,106,0,102,108
O=C(OCC(=O)c1c[nH]c2ccccc12)c1cccc([N+](=O)[O-])c1,89,89,95,0,97,100
CCOc1ccc(/C=C2\SC(=S)N(CC(=O)Nc3ccccn3)C2=O)cc1,98,98,96,0,102,104
Cc1c(C(=O)N2CCN(C)CC2)oc2c1C(=O)CC(C)(C)C2,?,24,63,0,100,212*[may fluoresce violet]
Cc1ccc2nc3c(cc(C(=O)NCC4CCCO4)c(=N)n3CC3CCCO3)c(=O)n2c1 (configuration not stated),?,?,63,0,?,121
CCc1ccccc1NNC(=O)c1snnc1C,120,108,108,0,103,114
O=C(NCc1ccc(Cl)cc1)C1CCCN(c2cnccn2)C1 (configuration not stated),108,105,104,0,100,99
COc1cc(C2CC(c3cccnc3)=NN2c2ccc(F)cc2)cc(OC)c1OC (configuration not stated),159*,101,112,0,120,151
CCCCCOc1ccc(C(=O)Nc2ccc(S(=O)(=O)Nc3cc(C)on3)cc2)cc1,101,96,96,0,95,95
O=C(Cc1ccccc1)NN1CCCCC1,110,107,105,0,94,104
CCc1cc(=O)oc2c(CN3CCN(C)CC3)c(O)c(Cl)cc12,?,?,44*[may fluoresce violet],0,84,302*[may fluoresce violet]
